Measured values taken from PubChem BioAssay (NCI).
Compounds without any hit were thinned out: in the full panel of roughly 79,000, 15% have a hit. No stated cut-off is given here; in the data, active means growth inhibition above about 70%; inactive means the rest.

Experiments:
[1] = NCI Yeast Anticancer Drug Screen. Data for the rad50 strain (AID 155);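 further: 0% = growth of vehicle-only cultures of the same strain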; settings: S. cerevisiae rad50 strain growth inhibition; at 50.0 µM; hits give high values
Procedure, shortened: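 Inhibition values express reduced yeast growth in compound-treated cultures relative to vehicle-treated controls.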

[2] = NCI Yeast Anticancer Drug Screen. Data for the mec2-1 strain (AID 157); settings: S. cerevisiae mec2-1 strain, at 50.0 µM, hits give high values
Procedure, shortened: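 Using mec2-1 yeast: add compound, measure growth, express inhibition versus vehicle-treated cultures.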

[3] = NCI Yeast Anticancer Drug Screen. Data for the sgs1 mgt1 strain (AID 161);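 further: 0% = growth of cultures given vehicle only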; settings: S. cerevisiae sgs1 mgt1 strain, at 50.0 µM, hits give high values
Procedure, shortened: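 This yeast growth screen uses a strain with defined DNA-repair lesions; compound-treated growth is compared with vehicle-treated growth.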

[4] = NCI Yeast Anticancer Drug Screen. Data for the cln2 rad14 strain (AID 165);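 further: 0% = growth equal to vehicle treated cultures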; settings: S. cerevisiae cln2 rad14 strain, at 50.0 µM, hits give high values
Procedure, shortened: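 Yeast strain cln2 rad14, bearing defects in cell cycle control and DNA repair, serves as the test system; values reflect growth inhibition compared with vehicle.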

[5] = NCI Yeast Anticancer Drug Screen. Data for the bub3 strain (AID 167); settings: S. cerevisiae bub3 mutant strain, at 50.0 µM, hits give high values
Procedure, shortened: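 Steps: expose the mutant yeast strain to compound; grow alongside vehicle-treated cultures; measure growth; express inhibition against the vehicle cultures.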

[6] = NCI Yeast Anticancer Drug Screen. Data for the mlh1 rad18 strain (AID 175); settings: S. cerevisiae mlh1 rad18 strain growth inhibition; at 50.0 µM; hits give high values
Procedure, shortened: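 Steps: expose repair-defective yeast to compound; measure growth; express inhibition against vehicle-treated controls.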

Measured: growth inhibition

Cc1nc2ccccc2nc1CCC(=O)O
inactive: [1] -22.9% | [2] 4.25% | [3] -17.4% | [4] -23.6% | [5] -11.2% | [6] -6.65%

CC1=C/C(=N/Nc2ccc([N+](=O)[O-])cc2[N+](=O)[O-])CC(C)(C)C1
inactive: [1] -21.3% | [2] -27.2% | [3] 18.4% | [4] -41% | [5] 3.1% | [6] 3.5%

COc1cc([N+](=O)[O-])ccc1NC(=O)C(Br)C(Br)c1ccccc1 (stereo not given)
inactive: [1] 11.7% | [2] -5.9% | [3] 10.6% | [4] -1.4% | [5] 12.5% | [6] 15.6%

CC(=O)OC1Cc2ccccc2C(OC(C)=O)Cc2ccccc21 (stereo not given)
inactive: [1] 29.6% | [2] 7.4% | [3] -1.25% | [4] 1.6% | [5] 18.4% | [6] 0.05%

Cc1cccc(C)c1NC(=O)C(=O)C(C#N)c1ccccc1Cl (stereo not given)
inactive: [1] -13.2% | [2] -47.7% | [3] -10.8% | [4] -1.1% | [5] 4.85% | [6] -11.5%

Nc1nc(N)c2ncn(Cc3c(Cl)cccc3Cl)c2n1
inactive: [1] -3.75% | [2] -3.95% | [3] 1.9% | [4] 6.8% | [5] 4.15% | [6] -9.65%

Cc1ccc(S(=O)(=O)OCCOCCOc2ccc(C(C)(C)CC(C)(C)C)cc2)cc1
inactive: [1] 49.7% | [2] 1.05% | [3] 34% | [4] 4.3% | [5] 3.8% | [6] 27%

C=C(C(C)C)C1CC1
inactive: [1] 0.25% | [2] -18.2% | [3] -4.25% | [4] 3.5% | [5] -2.6% | [6] -11.8%

Cc1ccc([N+](=O)[O-])cc1N1CCNC1=O
inactive: [1] 8.05% | [2] -17.2% | [3] -12.2% | [4] -62.7% | [5] 9% | [6] -21.9%

Cc1cccnc1NC=O
inactive: [1] -10.7% | [2] -12.2% | [3] -4.8% | [4] -17.6% | [5] -24.7% | [6] -9.7%

c1ccc(C2OC3C4COC(O4)C3O2)cc1 (stereo not given)
inactive: [1] -24.7% | [2] -19.9% | [3] -15.4% | [4] -19.1% | [5] -1.75% | [6] -9.7%

C=CCC1=C2CCCCC2CCC1=O (stereo not given)
inactive: [1] -5.7% | [2] -27.8% | [3] -15.9% | [4] 3.3% | [5] -11% | [6] 4.95%

O=C(O)CCCCCCCCCCCc1ccccc1
inactive: [1] -30.8% | [2] -16.8% | [3] -19.3% | [4] -13.2% | [5] 5.55% | [6] -38.5%

O=C(Nc1ccc(O)cc1)c1ccccc1O
inactive: [1] 31.6% | [2] -20.4% | [3] 14.3% | [4] -5.95% | [5] 15.4% | [6] 1.25%

O=S(=O)(N/C(=C(\NS(=O)(=O)c1ccccc1)c1ccccc1)c1ccccc1)c1ccccc1
inactive: [1] 63.7% | [2] 6.15% | [3] 39% | [4] 18.3% | [5] 60.9% | [6] 61.2%

C=C1CN(C(=O)NCCCl)C1
inactive: [1] 10.6% | [2] 17.4% | [3] 4.15% | [4] -11.3% | [5] 4.1% | [6] -7.8%

O=c1cc[nH]c2c(Cl)cccc12
inactive: [1] -8.15% | [2] -20.9% | [3] -5.05% | [4] 0.95% | [5] 2% | [6] -2.9%

c1ccc2c(c1)CC1C3c4ccccc4C(c4ccccc43)C1C2 (stereo not given)
inactive: [1] -12.1% | [2] 3.1% | [3] -8.95% | [4] 8.35% | [5] -16.2% | [6] -25.1%

CNC(=O)OC(COC)CN1CCN(c2ccccc2C)CC1 (stereo not given)
inactive: [1] -25.8% | [2] -47.8% | [3] -10.6% | [4] -1.25% | [5] -8.3% | [6] -6.5%

CCOC(=O)C(CN1CCN(CC(NC=O)(C(=O)OCC)C(=O)OCC)CC1)(NC=O)C(=O)OCC
inactive: [1] -17.1% | [2] -28.3% | [3] -11.9% | [4] -0.5% | [5] 1.15% | [6] -30.1%

CCCCCCCCS(N)(=O)=O
inactive: [1] 0.8% | [2] -15.2% | [3] -4.1% | [4] -11.4% | [5] -2.55% | [6] -8.95%

O=C(Oc1c(Br)cc(Br)cc1C(=O)Oc1ccccc1)C(=O)Oc1c(Br)cc(Br)cc1C(=O)Oc1ccccc1
inactive: [1] 52.7% | [2] 23.9% | [3] 19.9% | [4] 28.8% | [5] 51.2% | [6] 32.6%

CN(NC(=O)Nc1cccc2ccccc12)c1ccccc1
inactive: [1] -4.7% | [2] -16.2% | [3] 14.7% | [4] -63.8% | [5] 1.65% | [6] -6.85%

Cc1ccc(/C=N/NS(=O)(=O)c2ccccc2)cc1
inactive: [1] 18.4% | [2] 13.8% | [3] 15.6% | [4] -16.7% | [5] 12.1% | [6] 24.9%

CC1=NNC(=O)C2CCC(=O)N12 (stereo not given)
inactive: [1] 14.8% | [2] 1% | [3] 7.15% | [4] 11.1% | [5] 12.1% | [6] 22.8%

CC(C)CCCC(C)[C@H]1CCC2[C@@H]3CCC4Cc5nc6c(nc5C[C@]4(C)C3CC[C@@]21C)CC1CC[C@@H]2C(C[C@@H](O)[C@@]3(C)C2C[C@@H]2OC4(CCC(C)CO4)C(C)[C@@H]23)[C@@]1(C)C6 (stereo not given in full)
inactive: [1] -19.6% | [2] 1.65% | [3] -21.8% | [4] -15% | [5] -10.9% | [6] -8.65%

CC1COC(C)(C)O1 (stereo not given)
inactive: [1] 19.3% | [2] -31.6% | [3] 16.4% | [4] 0.65% | [5] 8% | [6] 11.2%

Cc1ccc2c(c1)P(=O)(O)c1cc(C)ccc1O2
inactive: [1] -45.4% | [2] -13.2% | [3] 23.6% | [4] 3.2% | [5] -9.6% | [6] -8.55%

COc1cc2c(c3oc(=O)cc(CCC(=O)O)c13)C1CC(=O)OC1O2 (stereo not given)
inactive: [1] 3.75% | [2] -16.6% | [3] -9.15% | [4] 1% | [5] -10.7% | [6] 10.8%

Cn1c2c(c3ccccc31)CCN=C2C1CCCOC1=O (stereo not given)
inactive: [1] -27.6% | [2] -54.2% | [3] -21.1% | [4] -17.5% | [5] -9.3% | [6] -39.1%

C/C(CC(=O)Nc1ccc(C)c(C)c1)=N\NC(N)=S
inactive: [1] -13.8% | [2] -6.1% | [3] 1.45% | [4] 18.2% | [5] 0.05% | [6] -2.4%

CC(=O)OCC1OC(n2c(C)c(N=Nc3ccc(C)cc3)c(C)c(C#N)c2=S)C(OC(C)=O)C(OC(C)=O)C1OC(C)=O (stereo not given)
inactive: [1] -8.05% | [2] -14.4% | [3] 11.9% | [4] 2.65% | [5] -10.8% | [6] -2.75%

COc1cccc2c1C(=O)C1(O)CCCCC21 (stereo not given)
inactive: [1] -55.8% | [2] -41.6% | [3] -65.3% | [4] -21.4% | [5] -59.5% | [6] -25.7%

OC(c1ccncc1)(c1ccc(Cl)cc1)c1cccs1 (stereo not given)
inactive: [1] 6.35% | [2] 11.2% | [3] 6.95% | [4] -5.2% | [5] 21.4% | [6] 7.7%

CCCOP(=O)(CCCP(=O)(OCCC)OCCC)OCCC
inactive: [1] -8.4% | [2] -9.6% | [3] 0.5% | [4] -25.6% | [5] 6.2% | [6] -12.5%

CCC(C(C)O)[N+](=O)[O-] (stereo not given)
inactive: [1] 32.8% | [2] -1.1% | [3] 10% | [4] 4.15% | [5] 7.25% | [6] 7.75%

c1ccc(-c2cn3c(nc4ccccc43)c(-c3ccccc3)n2)cc1
inactive: [1] -44.6% | [2] -7.15% | [3] -29.1% | [4] -1.15% | [5] -4.3% | [6] -41.9%

CCC/C=C(/CC)COC(C)=O
inactive: [1] 3.15% | [2] -19.1% | [3] -6.6% | [4] -7.25% | [5] -5.35% | [6] -3.85%

CC(=C/c1ccccc1)/C=C1/SC(=S)N(C=C2C(=O)NC(=O)NC2=O)C1=O
inactive: [1] 54.9% | [2] 54.1% | [3] 32.4% | [4] 50.2% | [5] 50.5% | [6] 43.2%

C#CC(CCC)NCCCC (stereo not given)
inactive: [1] 16.2% | [2] -8.95% | [3] -8.8% | [4] 3.05% | [5] -4.9% | [6] -1.95%
